Key:
[1] = molecular target: T1, Ephrin type-A receptor 3 (Homo sapiens) (UniProt P29320); conditions: at 10 µM
T1 sequence (whole entry): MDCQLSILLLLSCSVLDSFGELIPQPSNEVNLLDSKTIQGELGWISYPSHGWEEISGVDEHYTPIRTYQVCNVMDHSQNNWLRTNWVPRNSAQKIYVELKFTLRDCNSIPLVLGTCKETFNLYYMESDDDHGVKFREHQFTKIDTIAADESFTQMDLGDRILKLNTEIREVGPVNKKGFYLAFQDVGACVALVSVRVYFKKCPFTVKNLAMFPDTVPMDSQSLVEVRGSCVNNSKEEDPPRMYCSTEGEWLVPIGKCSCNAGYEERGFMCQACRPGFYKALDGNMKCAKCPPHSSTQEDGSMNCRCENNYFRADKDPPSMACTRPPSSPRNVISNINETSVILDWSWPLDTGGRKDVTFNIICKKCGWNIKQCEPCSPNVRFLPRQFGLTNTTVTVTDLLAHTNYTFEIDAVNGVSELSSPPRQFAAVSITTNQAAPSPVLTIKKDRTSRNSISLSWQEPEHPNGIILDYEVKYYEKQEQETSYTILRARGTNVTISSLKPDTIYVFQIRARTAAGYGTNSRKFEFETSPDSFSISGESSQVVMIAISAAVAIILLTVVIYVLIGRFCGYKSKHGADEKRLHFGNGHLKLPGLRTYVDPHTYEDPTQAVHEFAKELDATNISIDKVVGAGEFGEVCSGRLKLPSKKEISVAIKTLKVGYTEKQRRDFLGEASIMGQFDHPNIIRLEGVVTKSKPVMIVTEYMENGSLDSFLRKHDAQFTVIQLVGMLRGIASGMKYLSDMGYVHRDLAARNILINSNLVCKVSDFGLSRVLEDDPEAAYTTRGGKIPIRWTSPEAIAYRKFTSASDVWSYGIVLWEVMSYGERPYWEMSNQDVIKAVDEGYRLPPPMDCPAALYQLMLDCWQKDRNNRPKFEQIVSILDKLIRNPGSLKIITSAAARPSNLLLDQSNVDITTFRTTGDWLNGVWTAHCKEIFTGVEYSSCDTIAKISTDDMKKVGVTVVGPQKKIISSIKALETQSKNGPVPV

[2] = molecular target: Ephrin type-A receptor 4 (Homo sapiens) (UniProt P54764); conditions: at 10 µM
[3] = molecular target: Ephrin type-A receptor 5 (Homo sapiens) (UniProt P54756); conditions: at 10 µM
[4] = molecular target: Ephrin type-A receptor 7 (Homo sapiens) (UniProt Q15375); conditions: at 1 µM
[5] = molecular target: Ephrin type-A receptor 7 (Homo sapiens) (UniProt Q15375); conditions: at 10 µM
[6] = molecular target: T2, Ephrin type-A receptor 8 (Homo sapiens) (UniProt P29322); conditions: at 1 µM
T2 sequence (whole entry): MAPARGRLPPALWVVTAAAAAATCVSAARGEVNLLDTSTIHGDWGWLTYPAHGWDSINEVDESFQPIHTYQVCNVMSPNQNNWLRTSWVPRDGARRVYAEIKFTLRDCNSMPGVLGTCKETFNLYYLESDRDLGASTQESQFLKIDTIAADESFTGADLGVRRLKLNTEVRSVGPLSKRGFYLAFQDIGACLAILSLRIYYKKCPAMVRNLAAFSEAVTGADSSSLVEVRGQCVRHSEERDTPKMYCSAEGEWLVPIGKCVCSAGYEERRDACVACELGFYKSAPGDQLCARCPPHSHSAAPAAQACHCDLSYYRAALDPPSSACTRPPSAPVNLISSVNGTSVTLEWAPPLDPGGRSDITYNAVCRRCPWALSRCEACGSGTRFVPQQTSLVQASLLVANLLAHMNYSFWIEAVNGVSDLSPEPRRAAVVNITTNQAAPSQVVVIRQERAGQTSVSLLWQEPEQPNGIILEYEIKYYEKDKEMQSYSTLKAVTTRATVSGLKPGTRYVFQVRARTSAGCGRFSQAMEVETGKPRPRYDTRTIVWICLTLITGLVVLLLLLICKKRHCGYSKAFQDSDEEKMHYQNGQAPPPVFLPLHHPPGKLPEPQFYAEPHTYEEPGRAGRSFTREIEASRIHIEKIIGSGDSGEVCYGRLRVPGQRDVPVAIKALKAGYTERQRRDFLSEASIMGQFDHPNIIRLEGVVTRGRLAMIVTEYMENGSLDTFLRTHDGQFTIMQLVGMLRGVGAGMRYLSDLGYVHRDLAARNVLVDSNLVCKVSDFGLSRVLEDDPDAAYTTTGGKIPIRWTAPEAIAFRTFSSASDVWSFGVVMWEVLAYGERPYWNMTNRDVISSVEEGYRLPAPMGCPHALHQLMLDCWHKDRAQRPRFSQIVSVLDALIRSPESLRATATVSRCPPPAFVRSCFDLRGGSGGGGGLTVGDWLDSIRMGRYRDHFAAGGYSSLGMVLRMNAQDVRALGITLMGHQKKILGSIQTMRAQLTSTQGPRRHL

[7] = molecular target: T2, Ephrin type-A receptor 8 (Homo sapiens); conditions: at 10 µM
[8] = molecular target: T3, Ephrin type-B receptor 4 (Homo sapiens) (UniProt P54760); conditions: at 1 µM
T3 sequence (whole entry): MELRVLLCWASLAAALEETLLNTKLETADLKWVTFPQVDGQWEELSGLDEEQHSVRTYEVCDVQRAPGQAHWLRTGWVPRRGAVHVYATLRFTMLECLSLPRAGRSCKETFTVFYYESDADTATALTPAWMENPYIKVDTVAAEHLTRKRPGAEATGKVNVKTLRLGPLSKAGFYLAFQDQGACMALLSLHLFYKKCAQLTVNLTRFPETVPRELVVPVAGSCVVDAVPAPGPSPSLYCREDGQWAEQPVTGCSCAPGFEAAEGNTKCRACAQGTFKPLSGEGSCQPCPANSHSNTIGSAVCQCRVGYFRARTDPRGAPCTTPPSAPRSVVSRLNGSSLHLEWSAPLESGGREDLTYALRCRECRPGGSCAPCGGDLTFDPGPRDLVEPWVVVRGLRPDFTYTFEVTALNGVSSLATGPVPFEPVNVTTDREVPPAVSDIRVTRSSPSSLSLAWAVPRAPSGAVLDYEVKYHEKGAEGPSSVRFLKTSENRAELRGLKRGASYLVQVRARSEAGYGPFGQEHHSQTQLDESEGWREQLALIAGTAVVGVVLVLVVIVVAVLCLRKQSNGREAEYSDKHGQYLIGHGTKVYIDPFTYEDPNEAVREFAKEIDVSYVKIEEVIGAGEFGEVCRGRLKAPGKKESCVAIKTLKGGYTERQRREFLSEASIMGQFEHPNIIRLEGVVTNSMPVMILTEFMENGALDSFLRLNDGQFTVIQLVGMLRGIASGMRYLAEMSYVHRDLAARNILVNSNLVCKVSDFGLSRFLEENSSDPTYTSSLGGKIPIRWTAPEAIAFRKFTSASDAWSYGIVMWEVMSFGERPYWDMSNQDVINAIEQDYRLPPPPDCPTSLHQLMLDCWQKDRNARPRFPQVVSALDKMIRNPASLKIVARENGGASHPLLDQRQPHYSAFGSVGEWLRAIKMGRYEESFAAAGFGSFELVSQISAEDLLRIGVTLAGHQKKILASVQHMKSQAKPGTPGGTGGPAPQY

[9] = molecular target: T3, Ephrin type-B receptor 4 (Homo sapiens); conditions: at 10 µM
[10] = molecular target: Focal adhesion kinase 1 (Homo sapiens) (UniProt Q05397); conditions: at 1 µM
[11] = molecular target: Ephrin type-A receptor 5 (Homo sapiens) (UniProt P54756); conditions: at 1 µM
[12] = molecular target: T4, Ephrin type-B receptor 2 (Homo sapiens) (UniProt P29323); conditions: at 1 µM
T4 sequence (whole entry): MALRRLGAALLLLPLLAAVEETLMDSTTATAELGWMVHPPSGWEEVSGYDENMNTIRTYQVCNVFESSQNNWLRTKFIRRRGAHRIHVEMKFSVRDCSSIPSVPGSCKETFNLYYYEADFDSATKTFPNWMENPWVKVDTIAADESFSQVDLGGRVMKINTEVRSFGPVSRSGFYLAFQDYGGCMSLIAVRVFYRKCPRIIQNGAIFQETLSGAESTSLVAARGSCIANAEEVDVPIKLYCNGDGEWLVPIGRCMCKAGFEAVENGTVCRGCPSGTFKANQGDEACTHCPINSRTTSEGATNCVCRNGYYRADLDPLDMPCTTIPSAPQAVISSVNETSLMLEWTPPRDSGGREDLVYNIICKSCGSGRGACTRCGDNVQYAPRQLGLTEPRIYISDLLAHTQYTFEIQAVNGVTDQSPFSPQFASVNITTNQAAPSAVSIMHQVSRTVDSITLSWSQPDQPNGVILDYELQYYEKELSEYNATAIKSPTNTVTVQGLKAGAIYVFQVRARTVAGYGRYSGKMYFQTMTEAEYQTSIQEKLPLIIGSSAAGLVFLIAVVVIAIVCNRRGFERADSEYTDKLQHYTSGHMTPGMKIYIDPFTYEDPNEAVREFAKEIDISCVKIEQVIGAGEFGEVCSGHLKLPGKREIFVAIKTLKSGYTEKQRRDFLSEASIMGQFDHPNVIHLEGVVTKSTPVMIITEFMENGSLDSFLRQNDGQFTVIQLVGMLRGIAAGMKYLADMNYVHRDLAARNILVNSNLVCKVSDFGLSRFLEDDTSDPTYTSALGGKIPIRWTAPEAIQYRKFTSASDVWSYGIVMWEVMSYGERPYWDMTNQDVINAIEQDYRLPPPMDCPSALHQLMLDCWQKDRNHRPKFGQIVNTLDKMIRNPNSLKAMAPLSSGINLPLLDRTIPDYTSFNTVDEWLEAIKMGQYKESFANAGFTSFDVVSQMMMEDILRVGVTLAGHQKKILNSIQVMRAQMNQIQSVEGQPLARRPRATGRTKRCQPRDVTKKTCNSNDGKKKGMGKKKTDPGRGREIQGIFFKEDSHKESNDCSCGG

[13] = molecular target: T4, Ephrin type-B receptor 2 (Homo sapiens); conditions: at 10 µM
[14] = molecular target: T5, Ephrin type-B receptor 3 (Homo sapiens) (UniProt P54753); conditions: at 1 µM
T5 sequence (whole entry): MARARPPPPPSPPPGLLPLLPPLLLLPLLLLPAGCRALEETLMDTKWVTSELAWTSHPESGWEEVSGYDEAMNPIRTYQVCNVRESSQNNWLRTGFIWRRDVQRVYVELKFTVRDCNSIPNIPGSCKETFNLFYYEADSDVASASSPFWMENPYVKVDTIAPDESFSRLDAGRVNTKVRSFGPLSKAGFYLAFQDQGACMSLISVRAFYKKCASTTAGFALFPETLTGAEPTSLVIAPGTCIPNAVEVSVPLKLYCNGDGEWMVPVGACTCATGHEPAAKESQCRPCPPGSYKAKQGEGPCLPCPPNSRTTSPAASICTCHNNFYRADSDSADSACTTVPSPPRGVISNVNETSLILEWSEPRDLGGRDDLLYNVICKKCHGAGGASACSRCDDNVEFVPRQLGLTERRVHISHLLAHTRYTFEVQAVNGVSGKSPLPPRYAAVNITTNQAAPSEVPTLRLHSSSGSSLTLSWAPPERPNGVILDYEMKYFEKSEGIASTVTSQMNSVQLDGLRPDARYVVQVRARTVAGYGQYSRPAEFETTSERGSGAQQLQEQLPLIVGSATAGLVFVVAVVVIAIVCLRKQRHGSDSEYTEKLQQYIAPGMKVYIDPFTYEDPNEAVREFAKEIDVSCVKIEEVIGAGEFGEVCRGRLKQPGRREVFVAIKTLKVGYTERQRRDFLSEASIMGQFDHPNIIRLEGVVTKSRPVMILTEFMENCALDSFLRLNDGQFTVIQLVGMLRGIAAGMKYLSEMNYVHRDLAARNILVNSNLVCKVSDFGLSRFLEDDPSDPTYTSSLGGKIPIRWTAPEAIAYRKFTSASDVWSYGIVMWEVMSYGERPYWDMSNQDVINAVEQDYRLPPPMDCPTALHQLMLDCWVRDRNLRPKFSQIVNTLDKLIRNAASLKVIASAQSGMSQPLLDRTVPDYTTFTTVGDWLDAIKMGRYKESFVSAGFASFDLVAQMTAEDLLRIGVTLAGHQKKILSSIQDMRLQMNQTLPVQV

[15] = molecular target: T5, Ephrin type-B receptor 3 (Homo sapiens); conditions: at 10 µM
[16] = molecular target: Receptor tyrosine-protein kinase erbB-4 (Homo sapiens) (UniProt Q15303); conditions: at 1 µM
[17] = molecular target: Receptor tyrosine-protein kinase erbB-4 (Homo sapiens) (UniProt Q15303); conditions: at 10 µM

Sequence of Focal adhesion kinase 1 (Homo sapiens) (Q05397 2-1052 limits assumed): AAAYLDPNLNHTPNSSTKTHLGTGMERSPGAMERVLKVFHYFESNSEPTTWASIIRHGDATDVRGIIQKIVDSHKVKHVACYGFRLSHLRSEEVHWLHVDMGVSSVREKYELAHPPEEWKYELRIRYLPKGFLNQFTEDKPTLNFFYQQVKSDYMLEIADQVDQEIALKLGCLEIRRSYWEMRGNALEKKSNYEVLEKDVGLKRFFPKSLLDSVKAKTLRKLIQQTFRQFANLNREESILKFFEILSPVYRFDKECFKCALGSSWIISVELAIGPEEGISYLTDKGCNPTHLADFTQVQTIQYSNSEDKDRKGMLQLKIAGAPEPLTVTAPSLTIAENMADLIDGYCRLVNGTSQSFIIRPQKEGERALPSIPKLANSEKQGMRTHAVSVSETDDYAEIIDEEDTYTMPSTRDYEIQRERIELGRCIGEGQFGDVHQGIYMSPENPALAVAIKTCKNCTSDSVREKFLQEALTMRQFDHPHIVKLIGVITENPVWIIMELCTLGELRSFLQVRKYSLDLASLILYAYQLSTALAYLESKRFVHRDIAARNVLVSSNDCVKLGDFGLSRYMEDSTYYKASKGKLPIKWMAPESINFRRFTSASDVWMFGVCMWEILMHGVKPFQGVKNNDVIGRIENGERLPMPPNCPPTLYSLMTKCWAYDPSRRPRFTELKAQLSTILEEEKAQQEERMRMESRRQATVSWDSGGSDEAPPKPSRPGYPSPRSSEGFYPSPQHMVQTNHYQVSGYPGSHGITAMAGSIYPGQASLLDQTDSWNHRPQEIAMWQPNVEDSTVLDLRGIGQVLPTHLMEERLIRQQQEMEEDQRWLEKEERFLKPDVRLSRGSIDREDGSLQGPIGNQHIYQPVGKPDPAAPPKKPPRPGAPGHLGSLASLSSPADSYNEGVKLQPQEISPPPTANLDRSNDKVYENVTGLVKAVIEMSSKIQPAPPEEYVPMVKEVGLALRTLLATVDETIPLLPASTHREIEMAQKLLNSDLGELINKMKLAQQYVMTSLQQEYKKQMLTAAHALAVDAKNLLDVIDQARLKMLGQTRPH
Sequence of Receptor tyrosine-protein kinase erbB-4 (Homo sapiens) (Q15303 whole entry): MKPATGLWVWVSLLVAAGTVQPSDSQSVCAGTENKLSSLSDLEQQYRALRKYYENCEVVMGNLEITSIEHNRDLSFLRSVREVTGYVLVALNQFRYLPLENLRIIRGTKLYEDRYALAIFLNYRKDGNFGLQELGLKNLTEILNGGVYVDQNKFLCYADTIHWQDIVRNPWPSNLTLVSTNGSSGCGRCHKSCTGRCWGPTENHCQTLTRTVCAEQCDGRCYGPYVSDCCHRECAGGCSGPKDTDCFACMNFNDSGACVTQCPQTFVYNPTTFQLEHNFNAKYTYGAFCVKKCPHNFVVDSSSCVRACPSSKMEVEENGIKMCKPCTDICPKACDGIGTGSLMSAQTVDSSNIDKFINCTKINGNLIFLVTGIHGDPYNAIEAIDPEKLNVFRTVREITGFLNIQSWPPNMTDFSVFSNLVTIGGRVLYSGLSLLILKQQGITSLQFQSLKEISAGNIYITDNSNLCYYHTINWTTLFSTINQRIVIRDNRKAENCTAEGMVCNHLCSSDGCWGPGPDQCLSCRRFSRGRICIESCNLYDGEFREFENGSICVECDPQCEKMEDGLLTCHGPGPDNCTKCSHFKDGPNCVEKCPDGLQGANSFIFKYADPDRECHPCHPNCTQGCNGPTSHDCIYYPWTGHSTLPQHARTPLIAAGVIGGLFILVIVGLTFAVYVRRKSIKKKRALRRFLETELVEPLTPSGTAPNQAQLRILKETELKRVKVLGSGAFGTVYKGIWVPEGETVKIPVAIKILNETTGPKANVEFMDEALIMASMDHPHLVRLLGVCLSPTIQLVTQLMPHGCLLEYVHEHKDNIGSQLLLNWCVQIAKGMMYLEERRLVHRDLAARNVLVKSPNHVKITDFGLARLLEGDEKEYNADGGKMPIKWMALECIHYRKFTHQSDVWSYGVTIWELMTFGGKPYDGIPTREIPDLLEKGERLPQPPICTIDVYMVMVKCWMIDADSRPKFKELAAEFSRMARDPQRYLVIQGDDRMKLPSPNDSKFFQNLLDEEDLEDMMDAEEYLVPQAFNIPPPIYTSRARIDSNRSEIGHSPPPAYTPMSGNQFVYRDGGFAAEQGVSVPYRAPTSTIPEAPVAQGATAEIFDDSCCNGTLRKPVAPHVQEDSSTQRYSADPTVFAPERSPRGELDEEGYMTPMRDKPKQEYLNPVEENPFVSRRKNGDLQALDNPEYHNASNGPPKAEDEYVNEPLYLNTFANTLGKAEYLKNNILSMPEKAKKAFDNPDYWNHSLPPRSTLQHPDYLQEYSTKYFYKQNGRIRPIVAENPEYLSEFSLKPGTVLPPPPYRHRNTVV
Sequence of Ephrin type-A receptor 5 (Homo sapiens) (P54756 whole entry): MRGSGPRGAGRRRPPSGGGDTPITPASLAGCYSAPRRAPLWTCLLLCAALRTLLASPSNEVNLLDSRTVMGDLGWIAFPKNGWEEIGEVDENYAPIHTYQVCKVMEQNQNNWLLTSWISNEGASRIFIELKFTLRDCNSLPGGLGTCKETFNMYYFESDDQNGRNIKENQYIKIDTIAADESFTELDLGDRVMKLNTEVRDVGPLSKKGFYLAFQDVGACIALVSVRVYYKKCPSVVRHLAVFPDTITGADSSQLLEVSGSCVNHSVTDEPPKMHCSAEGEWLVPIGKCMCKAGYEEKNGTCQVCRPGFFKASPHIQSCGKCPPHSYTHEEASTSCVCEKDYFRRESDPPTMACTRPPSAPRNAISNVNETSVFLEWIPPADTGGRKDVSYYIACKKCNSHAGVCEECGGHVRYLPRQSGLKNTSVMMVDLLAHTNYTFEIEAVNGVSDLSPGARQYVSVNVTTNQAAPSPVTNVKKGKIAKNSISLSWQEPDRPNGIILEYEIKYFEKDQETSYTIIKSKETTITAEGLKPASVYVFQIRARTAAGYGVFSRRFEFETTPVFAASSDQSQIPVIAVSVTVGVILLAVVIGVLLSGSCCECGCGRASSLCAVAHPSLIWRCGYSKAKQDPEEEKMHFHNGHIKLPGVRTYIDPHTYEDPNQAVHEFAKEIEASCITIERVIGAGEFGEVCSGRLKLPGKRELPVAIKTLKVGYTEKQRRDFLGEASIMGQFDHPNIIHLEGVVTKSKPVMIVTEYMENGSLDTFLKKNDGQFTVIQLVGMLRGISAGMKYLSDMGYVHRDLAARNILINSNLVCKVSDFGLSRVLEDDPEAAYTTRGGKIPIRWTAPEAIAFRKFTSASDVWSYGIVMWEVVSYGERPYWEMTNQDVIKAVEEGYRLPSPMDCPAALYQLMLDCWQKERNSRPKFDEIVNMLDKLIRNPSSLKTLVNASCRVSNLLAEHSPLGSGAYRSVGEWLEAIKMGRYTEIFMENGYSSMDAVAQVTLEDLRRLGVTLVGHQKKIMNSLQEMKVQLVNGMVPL
Sequence of Ephrin type-A receptor 7 (Homo sapiens) (Q15375 28-998 limits assumed): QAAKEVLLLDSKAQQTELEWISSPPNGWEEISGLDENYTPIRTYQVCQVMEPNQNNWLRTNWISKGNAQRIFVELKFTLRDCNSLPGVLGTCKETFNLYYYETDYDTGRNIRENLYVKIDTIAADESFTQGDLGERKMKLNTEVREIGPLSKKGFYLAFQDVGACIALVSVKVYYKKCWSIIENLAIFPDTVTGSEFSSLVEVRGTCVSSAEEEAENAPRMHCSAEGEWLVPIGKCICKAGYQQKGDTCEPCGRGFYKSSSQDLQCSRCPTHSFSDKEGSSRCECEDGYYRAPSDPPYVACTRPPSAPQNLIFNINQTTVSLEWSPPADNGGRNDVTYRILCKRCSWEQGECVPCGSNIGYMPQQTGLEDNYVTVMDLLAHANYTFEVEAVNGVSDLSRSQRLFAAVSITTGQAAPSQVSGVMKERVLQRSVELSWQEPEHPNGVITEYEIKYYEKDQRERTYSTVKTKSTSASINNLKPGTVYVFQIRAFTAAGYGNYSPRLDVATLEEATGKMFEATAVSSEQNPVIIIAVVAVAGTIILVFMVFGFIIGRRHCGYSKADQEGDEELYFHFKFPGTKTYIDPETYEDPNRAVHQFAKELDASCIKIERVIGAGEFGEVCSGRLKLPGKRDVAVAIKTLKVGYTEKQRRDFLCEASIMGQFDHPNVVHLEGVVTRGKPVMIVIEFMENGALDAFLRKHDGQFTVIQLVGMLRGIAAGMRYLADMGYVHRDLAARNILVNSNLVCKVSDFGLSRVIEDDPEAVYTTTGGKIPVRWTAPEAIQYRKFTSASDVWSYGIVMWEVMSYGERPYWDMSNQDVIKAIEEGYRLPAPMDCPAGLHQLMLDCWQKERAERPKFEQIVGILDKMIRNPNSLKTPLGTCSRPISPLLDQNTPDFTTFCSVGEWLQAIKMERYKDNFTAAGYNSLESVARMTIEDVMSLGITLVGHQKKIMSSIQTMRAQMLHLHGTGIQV

Row | SMILES | residual activity [1] | residual activity [2] | residual activity [3] | residual activity [4] | residual activity [5] | residual activity [6] | residual activity [7] | residual activity [8] | residual activity [9] | residual activity [10] | residual activity [11] | residual activity [12] | residual activity [13] | residual activity [14] | residual activity [15] | residual activity [16] | residual activity [17]
1 | Nc1ncnc2c1cnn2-c1ccccc1 | 84% | 97% | 88% | 102% | 97% | 100% | 95% | 95% | 102% | 137% |  |  |  |  |  |  | 
2 | COc1ccc(COc2ccc(Cc3cnc(N)nc3N)cc2OC)cc1 | 78% |  |  |  |  |  | 110% | 99% | 113% | 115% | 111% | 108% | 129% | 114% (inactive) | 110% | 99% | 70%

Source: ChEMBL document CHEMBL2218924, “A broad activity screen in support of a chemogenomic map for kinase signalling research and drug discovery” (Biochem J, 2013)
